Source: PubChem BioAssay AID504333 (National Center for Advancing Translational Sciences (NCATS), 2011)
The campaign covered roughly 360,000 compounds. About 16,000 (4.4%) were called active. Another 9% or so got no clear call; they are omitted. Calls come from the whole dose curve; as a rule, active = well fitted inhibition curve with a large enough effect; inconclusive = small, poorly fitted or top-dose-only effect; inactive = no such curve, though single readings can be large or run the other way. What follows is part of a selection rich in actives, with near analogues and random picks from the rest. Entries that show only a call come without a potency.

These molecules were tested against Bromodomain adjacent to zinc finger domain protein 2B (Homo sapiens) (UniProt Q9UIF8) (assay: qHTS Assay for Inhibitors of BAZ2B). Conditions: AlphaScreen BAZ2B-H3K14Ac peptide displacement; series mostly up to 114 µM.
Bromodomain adjacent to zinc finger domain protein 2B (Homo sapiens), sequence (Q9UIF8 whole entry, looked up, the tested form may be a part): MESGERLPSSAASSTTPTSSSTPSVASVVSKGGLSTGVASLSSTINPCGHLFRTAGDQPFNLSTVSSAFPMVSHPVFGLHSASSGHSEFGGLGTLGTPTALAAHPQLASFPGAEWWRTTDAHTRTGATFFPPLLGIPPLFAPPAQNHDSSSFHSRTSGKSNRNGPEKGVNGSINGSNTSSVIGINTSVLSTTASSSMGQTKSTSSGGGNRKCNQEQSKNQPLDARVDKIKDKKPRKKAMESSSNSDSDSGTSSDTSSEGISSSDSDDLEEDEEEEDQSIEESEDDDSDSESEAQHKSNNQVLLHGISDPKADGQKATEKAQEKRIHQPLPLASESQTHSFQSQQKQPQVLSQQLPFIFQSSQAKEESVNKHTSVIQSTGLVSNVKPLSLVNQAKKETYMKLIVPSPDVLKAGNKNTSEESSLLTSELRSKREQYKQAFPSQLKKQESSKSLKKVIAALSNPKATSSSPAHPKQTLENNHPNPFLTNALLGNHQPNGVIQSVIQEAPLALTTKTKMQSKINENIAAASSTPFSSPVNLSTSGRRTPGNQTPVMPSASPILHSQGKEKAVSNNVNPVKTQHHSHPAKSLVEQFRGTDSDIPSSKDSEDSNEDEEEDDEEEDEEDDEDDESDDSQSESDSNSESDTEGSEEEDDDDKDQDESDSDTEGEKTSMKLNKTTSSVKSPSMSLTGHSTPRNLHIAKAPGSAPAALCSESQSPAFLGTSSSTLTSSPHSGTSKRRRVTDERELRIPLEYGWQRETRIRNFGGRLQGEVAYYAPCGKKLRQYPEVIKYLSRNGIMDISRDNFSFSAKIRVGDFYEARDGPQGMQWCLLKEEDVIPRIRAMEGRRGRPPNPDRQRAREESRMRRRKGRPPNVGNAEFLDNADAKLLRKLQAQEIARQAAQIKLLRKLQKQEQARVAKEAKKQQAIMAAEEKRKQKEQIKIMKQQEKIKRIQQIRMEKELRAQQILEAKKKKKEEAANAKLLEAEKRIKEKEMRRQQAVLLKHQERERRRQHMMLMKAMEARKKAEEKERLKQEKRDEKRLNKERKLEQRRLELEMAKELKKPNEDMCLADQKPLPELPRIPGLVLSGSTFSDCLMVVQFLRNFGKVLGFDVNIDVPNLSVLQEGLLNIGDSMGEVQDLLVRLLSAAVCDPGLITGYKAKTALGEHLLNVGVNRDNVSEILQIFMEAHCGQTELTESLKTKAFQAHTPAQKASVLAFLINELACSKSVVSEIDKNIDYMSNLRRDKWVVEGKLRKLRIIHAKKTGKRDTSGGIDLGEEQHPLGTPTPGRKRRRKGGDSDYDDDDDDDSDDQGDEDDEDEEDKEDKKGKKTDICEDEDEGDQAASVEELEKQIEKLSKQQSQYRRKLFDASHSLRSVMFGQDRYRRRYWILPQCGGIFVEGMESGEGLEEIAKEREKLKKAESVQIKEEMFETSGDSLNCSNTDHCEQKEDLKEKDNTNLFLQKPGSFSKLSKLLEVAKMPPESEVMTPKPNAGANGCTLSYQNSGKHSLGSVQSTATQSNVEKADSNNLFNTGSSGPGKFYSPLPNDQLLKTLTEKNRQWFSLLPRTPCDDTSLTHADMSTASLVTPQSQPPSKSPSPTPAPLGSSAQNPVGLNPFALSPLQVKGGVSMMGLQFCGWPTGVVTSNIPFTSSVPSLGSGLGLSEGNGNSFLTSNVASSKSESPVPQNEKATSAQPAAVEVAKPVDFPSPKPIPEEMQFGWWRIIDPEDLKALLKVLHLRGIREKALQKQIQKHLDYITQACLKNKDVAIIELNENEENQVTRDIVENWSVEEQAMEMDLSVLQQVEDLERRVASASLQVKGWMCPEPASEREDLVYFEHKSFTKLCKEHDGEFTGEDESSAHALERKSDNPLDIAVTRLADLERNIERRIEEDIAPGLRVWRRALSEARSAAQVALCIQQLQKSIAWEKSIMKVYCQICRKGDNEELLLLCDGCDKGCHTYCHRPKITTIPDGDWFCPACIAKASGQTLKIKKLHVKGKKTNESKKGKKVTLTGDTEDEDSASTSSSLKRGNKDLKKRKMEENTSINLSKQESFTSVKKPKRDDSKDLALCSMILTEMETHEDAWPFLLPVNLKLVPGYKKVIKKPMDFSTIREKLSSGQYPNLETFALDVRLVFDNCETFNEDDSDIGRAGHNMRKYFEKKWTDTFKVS
How it was run: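 Compounds, titrated to a top concentration of 110 uM, were incubated 30 min at room temperature with preformed BAZ2B/acetyl-K14 H3 peptide complex (50 nM each). Proximity signal was measured by AlphaScreen after 20 min with beads.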
Note: nearly all actives have a fitted effect of over 60% in size.
Potency is the fitted concentration of half-maximal effect.

Structure (SMILES) | Potency
C/C(=N\NC(=O)Cc1ccc(Cl)cc1)c1ccccn1 | 44.7 µM (active)
Cc1ccc(S(=O)(=O)Nc2nc3ccccc3nc2N2CCc3ccccc3C2)cc1 | inactive
Cc1ccccc1NC(=O)CN1C(=O)C(C)(C)c2ccccc21 | inactive
O=c1c2ccccc2n(Cc2cccc(Cl)c2)c(=O)n1Cc1ccccc1 | inactive
Cc1cc(C)cc(OCC(=O)Nc2nc(-c3ccc(F)cc3)ns2)c1 | inactive
O=C(C1=C(O)C(=O)N(CCOCCO)C1c1ccccn1)c1cccs1 (centres undefined) | 50.1 µM (active)
COc1ccccc1-c1nc(C(F)(F)F)c(OC)o1 | inactive
O=C(O)CCC(=O)N(Cc1cccs1)Cc1cccs1 | 56.2 µM (active)
C#CCOCCOCCOCCNc1nc(N2CCN(C(=O)CCCCCCCCCCNC(=O)Cn3cc(CCCCCN)nn3)CC2)nc(N2CCN(C(=O)CCCCCCCCCCNC(=O)[C@H](CO)n3cc(CCCSC)nn3)CC2)n1 | 50.1 µM (active)
Cc1ccc(NC(=O)c2cc(S(=O)(=O)NCCC3=CCCCC3)ccc2F)cc1C | inactive
O=[N+]([O-])C(=c1ccc2c(c1)N1C3=C(CCCC3)CC3CCCCC31N=2)[N+](=O)[O-] (centres undefined) | 44.7 µM (active)
Cc1cccc(N(C)C(=O)CS(=O)(=O)c2cccc3nsnc23)c1 | inactive
CCCCCCn1nnc2sc(-c3ccccc3)cc2c1=O | inactive
COc1cccc(C(=O)NC2(C(F)(F)F)C(=O)Nc3c2c(=O)[nH]c(=O)n3-c2ccc(C)cc2)c1 (centres undefined) | inactive
O=C1c2ccccc2NC(c2ccc(-c3cccc(Cl)c3)o2)N1O (centres undefined) | inactive
COc1cc(OC)c(NC(=O)c2c3c(nn2C)-c2ccccc2SC3)cc1Cl | inactive
C=CCN(C(=O)c1cc(C)cc(C)c1)C1(C(=O)Nc2ccccc2)CCN(C(C)C)CC1 | inactive
COc1cc(CNC(=O)c2cc3n(n2)CCCN(Cc2cccc(F)c2)C3=O)cc(OC)c1OC | inactive
COc1ccc(-c2cc(C(=O)NC(Cc3c[nH]c4ccccc34)C(=O)O)c(C)o2)cc1OC (centres undefined) | 50.1 µM (active)
c1ccc(C2=Nc3cccc4cccc(c34)N2)cc1 | inactive
CCc1ccccc1NC(=O)N1CCN(C(=O)c2nsc3ccccc23)CC1 | inactive
CCOC(=O)N1CCN(C(c2cccnc2)c2ccc3cccnc3c2O)CC1 (centres undefined) | 15.8 µM (active)

Structure (SMILES) | Potency
CC(=O)NC(Cc1c[nH]c2ccccc12)C(=O)O (centres undefined) | inactive
CC(C)CNc1ncnc2c1nnn2C | inactive
O=c1c2c3c(sc2n(CCN2CCCC2)c(=O)n1Cc1ccccc1)CCCCC3 | 89.1 µM (active)
Cc1ccc(COC(=O)CN2C(=O)NC3(CCCC3)C2=O)cc1 | inactive
Cc1cccc(C2CC(=O)Oc3c2c(=O)n(C)c2ccccc32)c1 (centres undefined) | inactive
CCOc1ccc(CCNC(=O)c2ccc3c(c2)sc2nc(-c4ccc(F)cc4)cn23)cc1OCC | inactive
ON=C1/C(=N\O)CC2(C/C1=N/O)OCCO2 | 22.4 µM (active)
O=C(NCCN1C(=O)S/C(=C\c2cccnc2)C1=O)c1cccc(OC(F)F)c1 | inactive
CSc1nc(-c2ccco2)nn1C(=O)CCc1ccccc1 | inactive
O=C(Nc1ccc(F)cc1)N1CCN(c2ccc(F)cc2)CC1 | inactive
CCOC(=O)C1CCCN(CC(=O)Nc2cc(C)c3c(=O)oc4ccccc4c3n2)C1 (centres undefined) | inactive
COc1ccc(-c2cc(C(F)(F)F)nc(SCC(=O)N(C)Cc3ccccc3)n2)cc1OC | inactive
COC(=O)c1cccc(Cn2nnc3sc4c(c3c2=O)CCC(C(C)(C)C)C4)c1 (centres undefined) | inactive
CC(=O)NCCC(=O)Nc1cc(S(=O)(=O)N2CCOCC2)ccc1N1CCOCC1 | inactive
COc1ccc(OC)c(CCNC(=O)c2nn(C)c3c2CS(=O)(=O)c2ccccc2-3)c1 | inactive
CCc1nnc(NC(=O)Cc2cccs2)s1 | inactive
COc1ccc(C(=O)NCCCN2CCOCC2)cc1Br | inactive
Cc1cccc(NC(=O)CSc2nc3c([nH]c4ccccc43)c(=O)n2-c2cc(C)cc(C)c2)c1 | inactive
COc1ccc2c(Sc3ccc(C)cc3)c(C(=O)NC(C)c3ccccc3)[nH]c2c1 (centres undefined) | inactive
CCC(=O)Nc1sc(C(=O)Nc2ccccc2)c(C)c1C(=O)OC | inactive
COc1cc2c(cc1OC)C(c1ccccc1Br)NC(=O)C2 (centres undefined) | inactive
Cc1ccc(-n2ccc(=O)c(C(=O)O)n2)cc1 | inactive

Structure (SMILES) | Potency
COc1ccc(-c2cn3nc(N4CCCC(C(=O)NCCCOC(C)C)C4)sc3n2)cc1 (centres undefined) | inactive
CCc1cnc2c(c1SCC(=O)N1CCC(C)CC1)c(=O)n(C)c(=O)n2C | inactive
CCOc1cc(C(=O)NCCc2csc3nc(-c4ccc(C)cc4)nn23)cc(OCC)c1OCC | inactive
Cc1ccc(C)c(Cn2c(CCCNC(=O)C3CCCCC3)nc3ccccc32)c1 | inactive
CC(C)c1ccc(Nc2ncccc2C#N)cc1 | inactive
CCN(CC)c1ccc(/C=N/Nc2nc(C)cc(C)n2)c(O)c1 | 25.1 µM (active)
Cc1cc(C)cc(NC(=O)CCS(=O)(=O)c2cc3c4c(c2)CCN4C(=O)CC3)c1 | inactive
Cc1nc2ccc(S(=O)(=O)N(CC(=O)Nc3ccc(F)cc3)Cc3ccccc3)cc2s1 | inactive
Nc1scc[n+]1Cc1cccc2cccnc12 | inactive
O=C(Nc1ccc(F)cc1F)c1cnn(-c2ccc(F)cc2)c1-n1cccc1 | inactive
Cc1cc(C)c(NC(=O)Cn2c(SCC(=O)NCc3ccccc3)nc3ccccc32)c(C)c1 | inactive
COc1cccc(/C=N/Nc2ccc(Cl)nn2)c1 | inactive
COc1ccccc1-c1cc(C(F)(F)F)nc(S(=O)(=O)CCCC(=O)Nc2cc(C)ccc2O)n1 | inactive
COc1cccc(-n2c(=S)sc3c(=O)n(-c4ccccc4C)c(SCC(=O)O)nc32)c1 | inactive
COc1ccc(OCc2n[nH]c(=S)n2N)cc1 | 56.2 µM (active)
CSc1ccc(/C=N/NC(=O)c2cccc(Cl)c2)cc1 | inactive
CCOc1ccc(C2CC(=O)c3c([nH]c(C(=O)OCc4ccccc4)c3C)C2)cc1 (centres undefined) | inactive
CC(C)(C)NC(=O)COC(=O)c1cc(Cl)ccc1[N+](=O)[O-] | inactive
COc1cc(C(=O)NC(=S)NCc2ccco2)cc(OC)c1OC | inactive
Cc1ccc(C)c(OCC(=O)N2CCN(C(=O)c3ccco3)CC2)c1 | inactive
Oc1c(C(c2ccccc2Cl)N2CCOCC2)sc2nc(-c3ccco3)nn12 (centres undefined) | inactive
CCCCOc1ccc(C(=O)N2CC(=O)Nc3ccc(Br)cc3C2c2ccc(F)cc2)cc1 (centres undefined) | inactive

Structure (SMILES) | Potency
Cc1c(Cl)cccc1NC(=O)c1noc2c1CCCC2 | inactive
COc1ccc(CC(=O)Nc2nc(-c3ccc(F)c(F)c3)cs2)cc1OC | inactive
Cc1ccc(NC(=O)c2cc3ccccc3o2)cc1 | inactive
O=C(Nc1cc2c3c(c1)C1CCCC1CN3CC1CCCC21)c1ccc([N+](=O)[O-])cc1 (centres undefined) | 11.2 µM (active)
CCCC(c1nnnn1C(C)(C)C)N1CCN(Cc2ccccc2)CC1 (centres undefined) | inactive
CCOc1ccc(C2C(C#N)=C(N)N(N(C)C)C3=C2C(=O)CCC3)cc1 (centres undefined) | inactive
Cc1ccccc1NC(=O)Cn1c(=O)n(CC2CCC(C(=O)NCCc3ccccc3)CC2)c(=O)c2ccccc21 (centres undefined) | inactive
CN=C1S/C(=C\c2c(OC)cc(OC)cc2OC)C(=O)N1C | inactive
CCOc1ccc(CNC(=O)c2ccc(CS(=O)c3ccccc3)o2)cc1 (centres undefined) | inactive
COc1ccc(C)cc1-n1c(-c2ccc(C)cc2)cc2c1CC(C)(C)CC2=O | inactive
CC(C)c1c(O)nc(SCCOc2ccc(Cl)cc2)[nH]c1=O | inactive
Cc1ccc(-c2nnc(Nc3cccc(Br)c3)c3ccccc23)cc1S(=O)(=O)NCC1CCCO1 (centres undefined) | inactive
c1ccc(CSc2nnc(-c3ccco3)c(-c3ccco3)n2)cc1 | 20 µM (active)
CCOC(=O)c1c(NC(=O)CSc2nnc(CN3CCOCC3)n2C)sc2c1CCCC2 | inactive
CC1(C)NC(=O)N(CCOc2cccc(Oc3ccccc3)c2)C1=O | inactive
O=C(NCCCNCc1ccccc1)c1ccc(/C=N/O)nc1 | 50.1 µM (active)
O=C(CSc1nc2nccnc2c(=O)n1CCc1c[nH]c2ccccc12)Nc1ccccc1F | inactive
COc1ccc(-c2nc(CN3CCC(C(=O)NCc4ccccc4)CC3)c(C)o2)cc1OC | inactive
CN(C)/N=C/c1cc(Cl)cc([N+](=O)[O-])c1O | 44.7 µM (active)
COc1ccc(-c2csc(-c3c(N)c(C(=O)c4ccc(OC)c(OC)c4)n4ccccc34)n2)cc1 | inactive
O=C(Cc1ccccc1)NC(=S)Nc1ccc(N2CCCCC2)cc1 | 12.6 µM (active)
CCOC(=O)c1c(NC(=O)/C(C#N)=C/c2ccccc2)sc2c1CCC2 | inactive

Structure (SMILES) | Potency
Cc1ccc2ncc(C(=O)Nc3ccc(OC(F)(F)F)cc3)c(=O)n2c1 | inactive
COc1ccc(-c2nn(CC(=O)Nc3ccccc3F)c3c2cnc2ccc(F)cc23)cc1 | inactive
C=CCSc1nnc(N2C(=O)C(O)=C(C(=O)c3ccco3)C2c2ccc(F)cc2)s1 (centres undefined) | 50.1 µM (active)
COc1ccc(CCNc2ncnc3c2cnn3-c2ccc(C)cc2)cc1 | inactive
CCCCc1nn2c(=O)cc(COC(=O)c3ccc(NC(=O)c4ccccc4C)cc3)nc2s1 | inactive
CCOc1ccc(C2C(=O)N(C3CCCCC3)CC(=O)N2CCC2=CCCCC2)cc1OC (centres undefined) | inactive
COc1cc(OC)cc(C(=O)OCC(=O)Nc2ccc(F)cc2F)c1 | inactive
CCn1c(CN2CCC(C)CC2)nc2cc(NC(=O)c3ccccc3[N+](=O)[O-])ccc21 | inactive
CCOc1ccc(CNC(=O)c2ccc3c(c2)nnn3C2CCCC2)cc1 | inactive
C=C1c2c(Cl)ccc(O)c2C(O)=C2C(=O)[C@]3(O)C(O)=C(C(N)=O)C(=O)[C@@H](N(C)C)[C@@H]3[C@@H](O)C12 (some centres undefined) | 2.82 µM (active)
CCCSc1nc2sc3c(c2c(=O)n1-c1cccc(Br)c1)CC(C)(C)OC3 | inactive
COC/C=C/C1=CC2=CC(=O)C(C)(OC(=O)CCC(=O)OC)C(=O)C2=CO1 (centres undefined) | 50.1 µM (active)
CCCC(=O)Nc1cc(C(=O)NCc2ccc(OC)cc2)ccc1S(=O)(=O)c1ccc(Cl)cc1 | inactive
Cc1ccc(OCCn2c(CNc3ccccc3C)nc3ccccc32)cc1 | inactive
Cc1ccc(-n2ncc(C(=O)N(C)Cc3ccccc3)c2-n2cccc2)cc1 | inactive
O=C(CCCCn1c(=O)c2ccccc2n(CC(=O)Nc2cccc(C(F)(F)F)c2)c1=O)NCc1ccc2c(c1)OCO2 | inactive
O=C(CN1CCSCC1)N/N=C/c1ccc(F)cc1 | 50.1 µM (active)
CCc1cnc2c(c1SCC(=O)c1ccccc1)c(=O)n(C)c(=O)n2C | inactive
CC(C)c1cc(CN2CCOCC2)cc(C(C)C)c1O | inactive
COc1cc(C2C(C(=O)c3ccc(C)o3)=C(O)C(=O)N2Cc2cccnc2)ccc1O (centres undefined) | 56.2 µM (active)
CN(C)CCCN(C(=O)c1ccc(S(=O)(=O)N2CCCc3ccccc32)cc1)c1nc2ccc(F)cc2s1 | 28.2 µM (active)
